{"source": "paper PMC9911399", "about": "“Two distinct binding modes provide the RNA-binding protein RbFox with extraordinary sequence specificity”", "binders": {"B1": {"name": "UAUACUA (DNA:RNA)", "RNA": "GGGAGACCGGAAUUCAGAUUGUCCUAUACUAUUAAAUCCCGUCGUAGCCACCA", "DNA 1": "CAATCTGAATTCCGGTCTCCC", "DNA 2": "TGGTGGCTACGACGGGATT"}, "B2": {"name": "CUUGGCU (DNA:RNA)", "RNA": "B1 RNA with U25C, A26U, A28G, C29G, U30C, A31U", "DNA 1": "CAATCTGAATTCCGGTCTCCC", "DNA 2": "TGGTGGCTACGACGGGATT"}, "B3": {"name": "AAGCCAC (DNA:RNA)", "RNA": "B1 RNA with U25A, U27G, A28C, U30A, A31C", "DNA 1": "CAATCTGAATTCCGGTCTCCC", "DNA 2": "TGGTGGCTACGACGGGATT"}, "B4": {"name": "CUGCCGC (DNA:RNA)", "RNA": "B1 RNA with U25C, A26U, U27G, A28C, U30G, A31C", "DNA 1": "CAATCTGAATTCCGGTCTCCC", "DNA 2": "TGGTGGCTACGACGGGATT"}, "B5": {"name": "UACUCGG (DNA:RNA)", "RNA": "B1 RNA with U27C, A28U, U30G, A31G", "DNA 1": "CAATCTGAATTCCGGTCTCCC", "DNA 2": "TGGTGGCTACGACGGGATT"}, "B6": {"name": "CAGGGUU (DNA:RNA)", "RNA": "B1 RNA with U25C, U27G, A28G, C29G, A31U", "DNA 1": "CAATCTGAATTCCGGTCTCCC", "DNA 2": "TGGTGGCTACGACGGGATT"}, "B7": {"name": "CCUACAU (DNA:RNA)", "RNA": "B1 RNA with U25C, A26C, U30A, A31U", "DNA 1": "CAATCTGAATTCCGGTCTCCC", "DNA 2": "TGGTGGCTACGACGGGATT"}, "B8": {"name": "UGUCUCG (DNA:RNA)", "RNA": "B1 RNA with A26G, A28C, C29U, U30C, A31G", "DNA 1": "CAATCTGAATTCCGGTCTCCC", "DNA 2": "TGGTGGCTACGACGGGATT"}, "B9": {"name": "UGAAGGC (DNA:RNA)", "RNA": "B1 RNA with A26G, U27A, C29G, U30G, A31C", "DNA 1": "CAATCTGAATTCCGGTCTCCC", "DNA 2": "TGGTGGCTACGACGGGATT"}, "B10": {"name": "AUUUCAU (DNA:RNA)", "RNA": "B1 RNA with U25A, A26U, A28U, U30A, A31U", "DNA 1": "CAATCTGAATTCCGGTCTCCC", "DNA 2": "TGGTGGCTACGACGGGATT"}, "B11": {"name": "CACACCG (DNA:RNA)", "RNA": "B1 RNA with U25C, U27C, U30C, A31G", "DNA 1": "CAATCTGAATTCCGGTCTCCC", "DNA 2": "TGGTGGCTACGACGGGATT"}, "B12": {"name": "UGGGUAU (DNA:RNA)", "RNA": "B1 RNA with A26G, U27G, A28G, C29U, U30A, A31U", "DNA 1": "CAATCTGAATTCCGGTCTCCC", "DNA 2": "TGGTGGCTACGACGGGATT"}, "B13": {"name": "GUUCCGU (DNA:RNA)", "RNA": "B1 RNA with U25G, A26U, A28C, U30G, A31U", "DNA 1": "CAATCTGAATTCCGGTCTCCC", "DNA 2": "TGGTGGCTACGACGGGATT"}, "B14": {"name": "AUAUCCC (DNA:RNA)", "RNA": "B1 RNA with U25A, A26U, U27A, A28U, U30C, A31C", "DNA 1": "CAATCTGAATTCCGGTCTCCC", "DNA 2": "TGGTGGCTACGACGGGATT"}, "B15": {"name": "UGAUACC (DNA:RNA)", "RNA": "B1 RNA with A26G, U27A, A28U, C29A, U30C, A31C", "DNA 1": "CAATCTGAATTCCGGTCTCCC", "DNA 2": "TGGTGGCTACGACGGGATT"}, "B16": {"name": "CCUAGCC (DNA:RNA)", "RNA": "B1 RNA with U25C, A26C, C29G, U30C, A31C", "DNA 1": "CAATCTGAATTCCGGTCTCCC", "DNA 2": "TGGTGGCTACGACGGGATT"}, "B17": {"name": "GGAAGUC (DNA:RNA)", "RNA": "B1 RNA with U25G, A26G, U27A, C29G, A31C", "DNA 1": "CAATCTGAATTCCGGTCTCCC", "DNA 2": "TGGTGGCTACGACGGGATT"}, "B18": {"name": "UGGUACG (DNA:RNA)", "RNA": "B1 RNA with A26G, U27G, A28U, C29A, U30C, A31G", "DNA 1": "CAATCTGAATTCCGGTCTCCC", "DNA 2": "TGGTGGCTACGACGGGATT"}, "B19": {"name": "CGGUACG (DNA:RNA)", "RNA": "GGGAGACCGGAAUUCAGAUUGUCCCGGUACGUUAAAUCCCGUCGUAGCCACCA", "DNA 1": "CAATCTGAATTCCGGTCTCCC", "DNA 2": "TGGTGGCTACGACGGGATT"}, "B20": {"name": "UGGUACC (DNA:RNA)", "RNA": "B19 RNA with C25U, G31C", "DNA 1": "CAATCTGAATTCCGGTCTCCC", "DNA 2": "TGGTGGCTACGACGGGATT"}, "B21": {"name": "GUCCUUG (DNA:RNA)", "RNA": "B19 RNA with C25G, G26U, G27C, U28C, A29U, C30U", "DNA 1": "CAATCTGAATTCCGGTCTCCC", "DNA 2": "TGGTGGCTACGACGGGATT"}, "B22": {"name": "UUGUUCG (DNA:RNA)", "RNA": "B19 RNA with C25U, G26U, A29U", "DNA 1": "CAATCTGAATTCCGGTCTCCC", "DNA 2": "TGGTGGCTACGACGGGATT"}, "B23": {"name": "UUGUCCG (DNA:RNA)", "RNA": "B19 RNA with C25U, G26U, A29C", "DNA 1": "CAATCTGAATTCCGGTCTCCC", "DNA 2": "TGGTGGCTACGACGGGATT"}}, "note": "Substitutions are numbered along the chain they refer to; changes in the protein carry UniProt numbers. Over roughly 16,000 sequences, “ka relative to ugcaugu” has its median near 0.096; the highest 2% begin near 0.35. Many of the other results were omitted from the sample, so the highest values are more common in it than they were.", "data": [{"target": "T1, RBFOX1 RRM RbFoxmut (Fox-RRM*) (Homo sapiens, UniProt Q9NWB1 109-208, R118D;E147R;N151S;E152T)", "T1 sequence": "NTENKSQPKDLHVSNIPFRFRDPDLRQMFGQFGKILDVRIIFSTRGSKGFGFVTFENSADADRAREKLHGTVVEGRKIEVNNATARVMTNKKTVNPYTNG", "assay": "EMSA; HiTS-Eq, 1 nM pool, 10 min; buffer printed only for the single-RNA assays: 10 mM Tris pH 7.5, 150 mM NaCl, 3.4 mM EDTA, 0.001% NP-40, 30 C", "conditions": "tags: His6 N-terminal (pET28a); label: 5' 32P", "method_in_brief": "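A pool of RNA with 7 randomized nucleotides, 5′-radiolabelled and with DNA-annealed flanks, was equilibrated at 1 nM for 10 min in 50 µL with purified RbFox RRM, wild type or mutant, across increasing protein concentrations. Free RNA was separated by 8% native PAGE, excised, reverse-transcribed, barcoded by PCR and sequenced. Relative association constants were obtained from read-count changes of each RNA species versus the control reaction and normalised to the cognate motif.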", "values": [{"binder": "B1", "binding signal": "0.0619 KA relative to UGCAUGU"}, {"binder": "B2", "binding signal": "0.102 KA relative to UGCAUGU"}, {"binder": "B3", "binding signal": "0.0884 KA relative to UGCAUGU"}, {"binder": "B4", "binding signal": "0.116 KA relative to UGCAUGU"}, {"binder": "B5", "binding signal": "0.0779 KA relative to UGCAUGU"}, {"binder": "B6", "binding signal": "0.106 KA relative to UGCAUGU"}, {"binder": "B7", "binding signal": "0.0881 KA relative to UGCAUGU"}, {"binder": "B8", "binding signal": "0.32 KA relative to UGCAUGU"}, {"binder": "B9", "binding signal": "0.0677 KA relative to UGCAUGU"}, {"binder": "B10", "binding signal": "0.12 KA relative to UGCAUGU"}, {"binder": "B11", "binding signal": "0.12 KA relative to UGCAUGU"}, {"binder": "B12", "binding signal": "0.172 KA relative to UGCAUGU"}, {"binder": "B13", "binding signal": "0.127 KA relative to UGCAUGU"}, {"binder": "B14", "binding signal": "0.0954 KA relative to UGCAUGU"}, {"binder": "B15", "binding signal": "0.103 KA relative to UGCAUGU"}, {"binder": "B16", "binding signal": "0.149 KA relative to UGCAUGU"}, {"binder": "B17", "binding signal": "0.111 KA relative to UGCAUGU"}, {"binder": "B18", "binding signal": "0.367 KA relative to UGCAUGU"}, {"binder": "B19", "binding signal": "0.24 KA relative to UGCAUGU"}, {"binder": "B20", "binding signal": "0.133 KA relative to UGCAUGU"}, {"binder": "B21", "binding signal": "0.116 KA relative to UGCAUGU"}, {"binder": "B22", "binding signal": "0.463 KA relative to UGCAUGU"}, {"binder": "B23", "binding signal": "0.188 KA relative to UGCAUGU"}]}]}
